MPTP inh: inhibitors of mitochondrial permeability transition pore. isolated mouse mitochondria, Ca2+ swelling absorbance, 30 min. inhibition, % at 10 µM. hit rate 1.4% among 360,000;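 active = inhibition of 50% or more, scaled per plate between neutral and stimulator controls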;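 note: 0% = DMSO wells given calcium and 100% = 1 mM EGTA wells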
Calb FLC: affects C. albicans growth with fluconazole | hit rate 0.57% among 300,000 | growth inhibition, % (concentration not given with the values) | C. albicans CaCi-2 (fluconazole-resistant clinical isolate) + fluconazole, Alamar Blue growth, 48 h;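 active = growth inhibition above about 58% in most replicates, limit read from the data, passing the limit was not always enough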;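 note: all wells also contain fluconazole at 8 µg/ml as a sub-toxic cotreatment; 0% = median of DMSO wells and 100% = median of geldanamycin control wells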
CSC inhib: cancer stem cell inhibition; hit rate 1.1% among 300,000; inhibition, % at 7.5 µM; AID 2717; cancer stem cell-like cells viability, luminescence; in the data active = inhibition above about 75%; tested in HMLE shEcad cells
Beta cell apopt: beta cell apoptosis inhibition; AID 435005; protection from apoptosis, % (no concentration beside the values); hit rate 0.8% among 300,000; INS-1E cytokine-induced death, ATP luminescence, 48 h; percent of positive-control rescue, neutral wells zero;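 active = Every replicate reaches about 75%, or at least half do and their mean reaches it too, limit read from the data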;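 note: 0% = cytokine-treated negative control wells and 100% = positive control rescue; higher means more ATP so stronger rescue from cytokine killing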
Mdm2 MdmX PPI: human Mdm2/MdmX binding inhibition; inhibition, % at 8 µM; SaOS-2 split-luciferase Mdm2/MdmX complementation, luminescence; O15151+Q00987; hit rate 3% among 330,000; AID 485346;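 active = inhibition of at least 50% at 8 µM in the primary screen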
Target sequence (O15151 whole entry, looked up): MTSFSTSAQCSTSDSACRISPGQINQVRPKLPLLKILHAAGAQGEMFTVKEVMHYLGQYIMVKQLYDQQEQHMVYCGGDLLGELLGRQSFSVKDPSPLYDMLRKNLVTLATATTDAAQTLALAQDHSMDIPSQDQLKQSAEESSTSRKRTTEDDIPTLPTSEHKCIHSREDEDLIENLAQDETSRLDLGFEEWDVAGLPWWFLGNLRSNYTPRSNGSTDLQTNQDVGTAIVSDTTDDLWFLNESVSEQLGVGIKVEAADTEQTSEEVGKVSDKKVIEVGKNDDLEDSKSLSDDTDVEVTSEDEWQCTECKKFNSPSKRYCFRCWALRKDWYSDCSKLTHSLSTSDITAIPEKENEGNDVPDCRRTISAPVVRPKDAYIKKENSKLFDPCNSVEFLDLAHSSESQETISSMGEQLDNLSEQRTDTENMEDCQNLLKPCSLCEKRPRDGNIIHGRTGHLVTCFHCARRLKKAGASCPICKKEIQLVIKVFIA
Target sequence (Q00987 whole entry, looked up): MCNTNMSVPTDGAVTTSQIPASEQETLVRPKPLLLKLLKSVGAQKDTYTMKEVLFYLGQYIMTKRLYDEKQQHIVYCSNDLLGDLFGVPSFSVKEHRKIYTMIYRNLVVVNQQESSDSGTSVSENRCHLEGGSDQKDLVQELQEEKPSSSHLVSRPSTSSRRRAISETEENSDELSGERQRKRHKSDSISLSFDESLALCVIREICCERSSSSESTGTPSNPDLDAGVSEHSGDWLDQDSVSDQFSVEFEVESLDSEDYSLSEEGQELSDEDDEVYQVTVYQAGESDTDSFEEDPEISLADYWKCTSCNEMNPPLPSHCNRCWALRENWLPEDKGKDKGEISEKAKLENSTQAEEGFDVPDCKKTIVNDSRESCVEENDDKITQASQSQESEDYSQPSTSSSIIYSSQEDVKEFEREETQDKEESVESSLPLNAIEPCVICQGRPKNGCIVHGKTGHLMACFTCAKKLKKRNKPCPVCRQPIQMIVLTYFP
Mdm2 MdmX conf: human Mdm2/MdmX binding inhibition, confirmed; shares compounds with Mdm2 MdmX PPI; luminescent assay; inhibition, % at 8 µM; hit rate 55% among 10,000; in the data active = inhibition above about 40%
FLuc counter: inhibits full-length luciferase, flagging false Mdm2/MdmX hits; shares compounds with Mdm2 MdmX PPI; SaOS-2 full-length luciferase counterscreen, luminescence; inhibition, % at 8 µM; hit rate 77% among 6,200;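 active = mean inhibition at 8 µM reaching about 37%, which flags the compound as non-specific, limit read from the data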;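 note: p53-null SaOS-2 cells with luciferase driven by a doxycycline-inducible promoter; compound on cells about two nights before reading with doxycycline added after day one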
The depositor's hits bear a star; ? = inconclusive; nt = no result shown; + = active, no number. An excerpt weighted towards active compounds, which were near 4.8% of everything screened.

SMILES | MPTP inh | Calb FLC | CSC inhib | Beta cell apopt | Mdm2 MdmX PPI | Mdm2 MdmX conf | FLuc counter
COc1ccc(-c2nc(N/N=C(\C)c3ccc(O)cc3)c3ccccc3n2)cc1 | 8.7 | 6.3 | 65.7 | 50.0 | 85.6* | -22.0 | nt
COc1ccc(-c2oc3ncnc(NCCCN4CCOCC4)c3c2-c2ccc(OC)cc2)cc1 | -1.3 | 15.5 | 20.3 | 0.4 | 60.1* | 30.6 | nt
Cc1onc(-c2ccccc2)c1C(=O)Nc1sc2c(c1C#N)CCC2 | 4.2 | 8.5 | nt | nt | 55.3* | 59.5* | 48.8*
CCOC(=O)C1=C(C)NC(C)=C(C(=O)OCC)C1C(=O)OCC(=O)N(CC)C1CCS(=O)(=O)C1 (configuration not stated) | -0.5 | 12.2 | -9.8 | 1.3 | 9.9 | nt | nt
COc1cc(/C=N/NC(=O)c2cc(-c3cccc(OC(C)C)c3)nc3ccccc23)ccc1O | 3.5 | 23.0 | 32.2 | 5.5 | 87.9* | 59.0* | 57.2*
Cn1cc(SCC(=O)Nc2nc3ccccc3s2)c2ccccc21 | 0.8 | -7.4 | -5.7 | -26.1 | 77.9* | 66.6* | 61.8*
CCn1c(=O)c2sccc2n(Cc2cc(C(=O)OC)ccc2OC)c1=O | -0.2 | 2.3 | -14.1 | 0.1 | 51.3* | 7.6 | nt
CN(C)CCNc1ncnc2c1ncn2[C@H]1CN(Cc2ccco2)C[C@@H](CO)O1 | -0.4 | nt | nt | nt | nt | nt | nt
O=C(NCCCCCCNC(=O)c1ccncc1)c1ccncc1 | -0.2 | -3.8 | -10.6 | -8.0 | 10.4 | nt | nt
Cc1ccc(-c2nc3sc(C(N)=O)c(N)c3c3c2CCCC3)cc1 | -3.6 | -8.2 | 17.6 | -1.2 | -5.5 | nt | nt
CCCN(C(=O)c1cc(S(=O)(=O)N2CCCCCC2)ccc1OC)C1CCS(=O)(=O)C1 (configuration not stated) | -0.6 | 5.0 | 2.5 | 2.5 | 21.6 | nt | nt
CCn1nnc2cc(C(=O)N3CCC(C(=O)OC)CC3)ccc21 | 0.0 | nt | -22.3 | -5.6 | 30.2 | nt | nt
O=S1(=O)CC(N2CCCCC2)CN1CCc1ccccc1 (configuration not stated) | 0.3 | nt | nt | nt | nt | nt | nt
COc1cccc(N2CCN(CC(=O)N3CCN(S(=O)(=O)c4ccc(Cl)cc4)CC3)CC2)c1 | 0.5 | nt | nt | nt | 22.8 | nt | nt
COc1ccc(C(=O)NC(=S)Nc2ccc3oc(=O)ccc3c2)cc1 | -0.2 | 16.0 | nt | 2.9 | 73.3* | 23.6 | 84.1*
O=C1c2ccccc2NC(c2ccc(-c3ccc(C(F)(F)F)cc3)o2)N1O (configuration not stated) | -0.9 | nt | nt | 70.8 | 67.3* | 48.6* | 41.8*
CNc1nc2c(-c3ccc(Cl)cc3)nnn2c2ccccc12 | 2.6 | -7.1 | 15.3 | 16.9 | 60.6* | 42.2* | 68.7*
OC(c1ccc(F)c(F)c1)c1nc(-c2cccc(F)c2)cs1 (configuration not stated) | 2.4 | nt | nt | nt | nt | nt | nt
CCc1noc(C)c1C(=O)Nc1ccc(S(=O)(=O)N2CCC(C)CC2)cc1 | 0.3 | nt | -5.6 | 5.3 | 20.1 | nt | nt
O=C(O)Cc1cc(I)c(Oc2ccc(O)c(I)c2)c(I)c1 | nt | 18.6 | 47.1 | -3.1 | 52.9* | 6.9 | nt
CC(OCC(O)CN(C)Cc1nc2ccccc2c(=O)[nH]1)c1ccc(Cl)cc1 (configuration not stated) | -2.2 | -12.6 | -7.4 | 1.3 | -10.8 | nt | nt
Cc1nc2ccccc2c(=O)n1/N=C/c1c(O)ccc2oc3c(c12)CCCC3 | -0.4 | 0.1 | 82.0* | 92.7* | 63.3* | 37.9 | 49.6*
CC1=NN(c2ccccc2)C(=O)/C1=C\C=C1/N(C)c2ccccc2C1(C)C | 6.2 | 32.7 | 46.4 | 21.1 | 26.4 | nt | nt
Cc1sc(NC(=O)c2ccccc2)c(C(c2ccc(Cl)cc2)N2CCN(CCO)CC2)c1C (configuration not stated) | -2.2 | 61.1 | 26.6 | -6.0 | 54.5* | 36.9 | 84.1*
CN(Cc1ccccc1)C(CNS(=O)(=O)c1ccccc1)c1ccccc1 (configuration not stated) | 1.0 | nt | nt | nt | nt | nt | nt
SMILES | MPTP inh | Calb FLC | CSC inhib | Beta cell apopt | Mdm2 MdmX PPI | Mdm2 MdmX conf | FLuc counter
CCOc1ccccc1C1CC(=O)Nc2cc3c(cc21)OCCO3 (configuration not stated) | 11.4 | -6.4 | 56.3 | 19.3 | 70.4* | 57.5* | 122.7*
Cc1ccc(N/C(N)=N/c2nc(C)cc(N3CCCCC3)n2)c(C)c1 | 33.2 | 13.9 | 6.7 | 110.7* | 78.1* | 40.0* | 66.8*
CCCCC(=O)NC(c1ccc(C(C)C)cc1)c1ccc2cccnc2c1O (configuration not stated) | 4.4 | -1.9 | nt | nt | 77.9* | 87.9* | 19.4
CCCCn1nc(C(=O)Nc2cc(C(F)(F)F)ccc2N2CCOCC2)ccc1=O | -2.9 | nt | 8.2 | 13.7 | 38.3 | nt | nt
O=C(NNC(=O)c1cccnc1SCc1cccc([N+](=O)[O-])c1)c1ccccn1 | -3.1 | ? | nt | nt | 54.6* | 78.8* | 21.1
COc1cc(C(=O)Oc2ccccc2/C=N/NC(=O)c2ccc(C)c(Cl)c2)cc(OC)c1OC | 13.5 | -14.4 | 24.0 | 93.0* | 57.6* | 27.2 | nt
COc1ncccc1C(=O)N1CCCC(C(=O)Nc2cccc(-c3ccc(F)cc3)c2)C1 (configuration not stated) | 1.0 | nt | nt | nt | nt | nt | nt
Nc1c(N=Nc2cccc(Cl)c2)c(=O)[nH]n1-c1ccccc1 | 3.5 | -3.9 | -4.1 | 0.6 | 56.2* | -51.5 | nt
CC(=O)Nc1ccc(NC(=S)NC(=O)c2oc3ccccc3c2C)cc1 | 1.3 | -6.9 | 2.2 | -6.7 | 62.4* | -0.8 | nt
CCCCNc1c(-c2ccc(OC)c(SC3CCCCC3)c2)nc2cc(C)ccn12 | 43.7 | 1.1 | 92.4* | 18.2 | 63.6* | 20.8 | nt
COc1ccc(C)cc1NC(=O)CNC(=O)[C@@H]1Cc2ccccc2CN1 | -0.3 | -5.5 | -1.2 | 2.5 | 3.9 | nt | nt
CCOC(=O)C1=CCN(S(=O)(=O)c2ccc(C)cc2)C1c1ccc(Cl)cc1 (configuration not stated) | -0.4 | nt | nt | nt | nt | nt | nt
O=C(Cc1cccc(NC(=O)C2CCCN(C(=O)C3CCCCC3)C2)c1)Nc1cccc(C(=O)N2CCOCC2)c1 (configuration not stated) | 0.8 | nt | nt | nt | nt | nt | nt
COc1ccc(C2c3ccc4ccccc4c3Oc3ncn(CCN4CCOCC4)c(=N)c32)cc1OC (configuration not stated) | -4.7 | 39.1 | nt | nt | 69.3* | 46.6* | 66.7*
COc1ccc(/C=N/Nc2cc(C)nc3ccccc23)cc1 | 11.7 | -11.7 | 31.8 | 50.1 | 98.2* | 56.5* | 46.0*
Cc1onc(-c2ccccc2)c1C(=O)NC(=S)NNC(=O)c1ccc(O)cc1O | -2.8 | -3.0 | 34.4 | 90.7* | 58.8* | 43.0* | 71.0*
CC(C)Oc1ccc(C(=O)Nc2nc3ccccc3[nH]2)cc1 | -1.2 | 12.5 | 42.0 | 46.5 | 69.5* | 66.8* | 46.3*
COc1ccc2c(c1OC)C(=O)N1c3ccccc3C(=O)N(c3ccccc3)C21 (configuration not stated) | -0.2 | -1.6 | 15.7 | 2.1 | 65.5* | 62.2* | 69.2*
O=C1CC(c2cccnc2)c2cc3c(cc2N1)OCO3 (configuration not stated) | -0.8 | 4.1 | -15.1 | -0.6 | -22.0 | nt | nt
Cc1ccc2c(c1)[C@@H]1CN(C)CC[C@@H]1N2S(=O)(=O)c1ccc([N+](=O)[O-])cc1 | 1.0 | -2.3 | -3.7 | 13.3 | 4.5 | nt | nt

Screening data (PubChem BioAssay)
